Compounds with a hit are over-represented: about 4% of the library has one in this group of screens.
Wnt bcat act – Wnt/beta-catenin pathway activators, primary screen, cell-based, plate reader, single point. Wnt/beta-catenin reporter cell assay, activator. activation, % at 9.35 µM. 300,000 compounds, 1.2% hits. AID 743398, 2014; in the data active = activation above about 30%, passing the limit was not always enough; inconclusive = no clear call, values can overlap the other calls
C2C12 statin – suppressors of statin myotoxicity in C2C12 myotubes, primary screen, cell-based, single point, plate reader. C2C12 myotubes + simvastatin, ATP luminescence, 48 h; scaled: DMSO 0, geranylgeraniol control 100. rescue of ATP level, % at 7.49 µM. 330,000 compounds, 0.78% hits. AID 602340, 2012;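 active = mean ATP rescue above about 67%, or every replicate alone reaching that limit, limit read from the data, passing the limit was not always enough; inconclusive = no clear call, values can overlap the other calls; inactive = mean under the limit and some replicate under it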;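 note: myotubes were challenged with 10 µM simvastatin during compound exposure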
MITF TRPM1 HTS – activators of MITF-driven TRPM1 promoter reporter, primary screen, cell-based, SK-MEL-5, luciferase, single point; SK-MEL-5 TRPM1-promoter luciferase, 24 h; % of positive control, neutral wells = 0; activation, % at 12.5 µM; 300,000 compounds, 0.75% hits;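 active = mean activation of at least 80% with every replicate also reaching 80%; inconclusive = mean reaches 80% but some replicate falls short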
esBAF inh – Bmi1 luciferase reporter increase in mESCs, primary screen, esBAF inhibitor project, mouse ES cells, Bmi1 luciferase knock-in, single point; 24 h; 100% = twice the neutral-well signal; reporter increase, % at 12.5 µM; 350,000 compounds, 2% hits; in the data active = activation above about 40%; inconclusive = no clear call, values can overlap the other calls;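 note: a rise in the Bmi1 reporter signal indicates esBAF inhibition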
LMP1 NFkB inh – EBV LMP1-driven NF-kappaB luciferase reporter inhibitors, primary screen, cell-based, luminescence, single point. AID 504558, 2011. LMP1-induced NF-kappaB luciferase reporter cells. inhibition, % at 12.5 µM. 350,000 compounds, 0.69% hits; in the data active = inhibition above about 41%; inconclusive = no clear call, values can overlap the other calls
TRPM1 prom inh – inhibitors of MITF-dependent TRPM1 promoter reporter, primary screen, cell-based, SK-MEL-5, single point, luciferase; inhibition, % at 12.5 µM; SK-MEL-5 TRPM1 promoter luciferase, 24 h; 330,000 compounds, 0.83% hits;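 active = mean inhibition across replicates of 60% or more, whatever share of single replicates reaches that level; inconclusive = some that reach 60%, reason not given; inactive = mean inhibition across replicates below 60%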
Ring1 derepress – Ring1 mRNA increase in mouse ESCs, confirmation, esBAF inhibitor project, cell-based, mouse ESC, RT-qPCR, cherry-pick; fold change at 33 µM; 550 tested, under 10 active; AID 743176, 2013; shares compounds with esBAF inh; mouse ESC E14, Ring1 mRNA RT-qPCR fold change;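 active = Ring1 gene expression raised more than 2-fold over untreated cells in both replicates at either tested dose; inconclusive = only one replicate above 2-fold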;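 note: Ring1 transcript normalised to actin housekeeping signal by TaqMan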
esBAF Fgf4 qPCR – Fgf4 mRNA decrease in mouse ESCs, confirmation, esBAF inhibitor project, cell-based, mouse ESC, RT-qPCR, cherry-pick; mouse ESC E14, Fgf4 mRNA qPCR fold change; hits give low values; 550 compounds, 4% hits; shares compounds with esBAF inh; Fgf4 expression fold change at 33 µM;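 active = Fgf4 expression under 0.8 fold of control in both repeat measurements at one or both tested doses; inconclusive = under 0.8 fold in just a single repeat measurement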;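 note: Fgf4 transcript normalised to actin in duplex TaqMan qPCR; cells exposed to compound for 24 h before lysis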
esBAF Bmi1 qPCR – esBAF inhibition via Bmi1 de-repression, confirmation, cell-based, RT-qPCR, mouse ESC, single point, cherry-pick | shares compounds with esBAF inh | mouse ESE14 ES cells, Bmi1 mRNA qPCR fold; hits give high values | fold change at 33 µM | 550 tested, under 10 active | AID 743180, 2013;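 active = Bmi1 expression fold change above 6 at either tested concentration, seen in replicate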;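 note: higher fold means more Bmi1 de-repression and stronger esBAF inhibition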
A549 tox SP – A549 cell cytotoxicity, cytotoxicity control, plate reader, single point, cherry-pick; shares compounds with esBAF inh; cell viability change % (negative = cytotoxic), % at 25 µM, hits read low; 550 tested, under 10 active; AID 743188, 2013; call rule not given here
HepG2 cytotox SP – HepG2 cell cytotoxicity, cytotoxicity control, plate reader, single point, cherry-pick; shares compounds with esBAF inh; 550 compounds, 4% hits; activity change, negative = inhibition, % at 25 µM; hits give low values; in the data active = activity change below about -50%
HEK293 tox SP – HEK293 cell cytotoxicity, cytotoxicity control, plate reader, single point, cherry-pick; 550 compounds, 3% hits; activity change, negative = inhibition, % at 25 µM, hits read low; shares compounds with esBAF inh; in the data active = activity change below about -38%, passing the limit was not always enough
Numbers stand for hits; n = inactive; u = inconclusive; x = no result shown.

SMILES	Wnt bcat act	C2C12 statin	MITF TRPM1 HTS	esBAF inh	LMP1 NFkB inh	TRPM1 prom inh	Ring1 derepress	esBAF Fgf4 qPCR	esBAF Bmi1 qPCR	A549 tox SP	HepG2 cytotox SP	HEK293 tox SP
COc1cccc(N2CCN(C(=O)c3ccc4nc(N5CCCCC5)sc4c3)CC2)c1	n	n	n	63.6	n	n	n	u	n	n	n	n
Cc1cc2oc(=O)cc(CN3CCC(C)CC3)c2c(C)c1Cl	n	n	x	59	n	n	n	n	n	n	n	n
O=C(CSc1ccc2c(c1)OCCO2)Nc1ccc2c(c1)OCO2	n	x	n	n	n	n	x	x	x	x	x	x
COc1cccc(-c2noc(C3CCCN(C(=O)CC(C)(C)C)C3)n2)c1 (configuration not stated)	n	n	n	82.8	n	n	n	n	n	n	n	n
Cc1ccc(-c2nnn(CC(=O)N(CCO)C(C(=O)NC3CCCC3)c3ccc(F)cc3)n2)o1 (configuration not stated)	n	n	n	n	n	n	x	x	x	x	x	x
c1ccc(-c2nnc(-c3ccccc3)o2)cc1	x	n	n	n	n	n	x	x	x	x	x	x
Cc1ccccc1-c1nnc(-c2cccc3ccccc23)o1	55.2	n	n	71.1	n	n	n	n	n	n	n	n
COc1ccc(NC(=O)NNS(=O)(=O)c2ccc(Br)cc2)cc1	n	n	n	n	x	n	x	x	x	x	x	x
O=C(Cc1ccccn1)c1ccc(Cl)cc1	n	n	104	100	n	n	n	n	n	n	n	n
COc1cc(C(=O)Oc2ccccc2/C=N/NC(=O)c2ccc(Cl)cc2Cl)cc(OC)c1OC	x	n	n	46.9	n	n	n	n	8.35	n	n	n
O=C(Nc1ccccc1Cl)c1cc(=O)c2ccccc2o1	n	n	x	73	n	n	n	n	n	n	n	n
O=C(c1cc2ccccc2oc1=O)N(Cc1cccs1)C1CCS(=O)(=O)C1 (configuration not stated)	x	n	n	70.1	n	n	n	u	n	n	n	n
Cc1ccc(NC(=O)C2CCCN(c3nccc(C)n3)C2)c(C)c1 (configuration not stated)	n	n	n	n	n	n	x	x	x	x	x	x
O=C(O)CCN1C(=O)/C(=C2\C(=O)N(Cc3ccccc3Cl)c3ccccc32)SC1=S	u	n	n	n	n	n	x	x	x	x	x	x
Cc1nnc(NC(=O)c2ccc(S(=O)(=O)N3CCc4ccccc4C3)cc2)o1	n	x	n	x	n	n	x	x	x	x	x	x
Cc1c(C(=O)N2CCN(Cc3ccc4c(c3)OCO4)CC2)cccc1[N+](=O)[O-]	n	x	n	x	n	n	x	x	x	x	x	x
NC(=O)c1c(NC(=O)c2ccc(F)cc2)sc2c1CCC2	n	n	x	n	n	n	x	x	x	x	x	x
COc1cc(Cl)ccc1OCc1cc(C(=O)N2CCN(C)C(=O)[C@@H]2C)no1	43.5	n	x	95.8	n	x	n	0.498	n	n	n	n
CCOc1cccc2cc(C(=O)N3CCc4ccccc4C3)c(=O)oc12	x	n	n	n	n	n	x	x	x	x	x	x
CCCCn1c(=O)cc(C)n(-c2ccccc2)c1=O	n	x	n	x	n	n	x	x	x	x	x	x
CC(C)CN=c1cc(-c2ccccc2)oc2ccc(Cl)cc12	x	n	n	53.6	n	n	n	u	6.87	n	n	n
CN(Cc1cccnc1)C(=O)c1cc(COc2ccc3c(c2)CCCC3)on1	n	n	n	85.7	n	n	n	n	n	n	n	n
Cn1c(/C(C#N)=C(\O)c2ccc(Cl)s2)nc2ccccc21	30.4	n	n	70.3	n	n	n	u	n	n	n	n
COC(=O)C[C@H]1CC[C@@H]2[C@H](COC[C@@H](O)CN2C(=O)Nc2ccccc2OC)O1	x	n	x	n	x	x	x	x	x	x	x	x
COc1cc(C2Nc3cc(Cl)c(S(N)(=O)=O)cc3S(=O)(=O)N2)ccc1OCc1ccccc1 (configuration not stated)	n	x	n	u	n	n	n	n	n	n	-51.3	n
SMILES	Wnt bcat act	C2C12 statin	MITF TRPM1 HTS	esBAF inh	LMP1 NFkB inh	TRPM1 prom inh	Ring1 derepress	esBAF Fgf4 qPCR	esBAF Bmi1 qPCR	A549 tox SP	HepG2 cytotox SP	HEK293 tox SP
CN(c1cccc(NC(=O)c2ccc(C(C)(C)C)cc2)c1)S(C)(=O)=O	n	n	n	72.8	n	n	n	n	n	n	n	n
Oc1ccccc1/C=N/N1CCN(c2ccccn2)CC1	37.8	n	n	78.4	n	n	n	n	n	n	n	n
COc1ccc(S(=O)(=O)NCc2ccco2)cc1C(=O)N1CCCCC1	n	n	n	n	n	n	x	x	x	x	x	x
O=C(C[C@H]1CC[C@@H]2[C@H](COC[C@H](O)CN2C(=O)c2cc(Cl)cc(Cl)c2)O1)N1CCc2ccccc2C1	x	n	x	n	x	x	x	x	x	x	x	x
CC(C)Cn1c(N)c(C(=O)COC(=O)C2CC(=O)N(Cc3ccccc3Cl)C2)c(=O)n(C)c1=O (configuration not stated)	n	x	n	x	n	n	x	x	x	x	x	x
O=C(O)CCCC(=O)NNC(=O)c1cccc(Br)c1	n	n	n	n	n	n	x	x	x	x	x	x
O=C(NC(=O)c1ccccc1)Nc1ccc(-c2cnco2)cc1	n	x	x	x	x	x	x	x	x	x	x	x
COc1ccccc1NC(=O)Cn1nnc(-c2ccccc2NC(=O)c2cc3ccccc3oc2=O)n1	n	n	n	65.7	n	n	n	n	n	n	n	n
Cn1c2nc3ccccc3c-2nc2ccccc21	39	n	x	54	n	x	n	n	6.4	n	n	n
COc1ccc2cc(C(=O)N(C)CC(=O)Nc3ccccc3Br)ccc2c1	42	n	n	60	n	n	n	n	n	n	n	n
CCC1(CC)C(=O)NC(=O)NC1=Nc1ccccc1	n	n	n	n	n	n	x	x	x	x	x	x
